Where “and” joins values, the source holds several entries; their conditions need not be identical. Equal values may be shown once. The campaign covered roughly 5,500 compounds. About 2,000 (36%) were called active. Not shown: some 18% with an inconclusive outcome. Rule as the data show it: active = normalized growth mostly below about 0.91 (no sharp cut-off); inconclusive = no clear call, values can overlap the other calls; inactive = mostly above about 0.92. The list shows a part of the results.
Assay: chemical genetic growth profiling, strain panel (AID 1159580);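 also: tested at 20 µM; growth read once vehicle control cultures reached saturation at 30 °C; 1 = growth at the plate median or of vehicle wells; lower values mean less growth of the strain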
Details: growth OD

Measured: normalized growth

CC(C)(C)NCC(O)c1ccc(O)c(CO)c1 (stereo not given)
inactive: S. cerevisiae deletion strains, locus YJR075W, strain HOC1, active compounds read low 0.997 and 1.01 | S. cerevisiae deletion strains, locus YKL009W, strain mrt4, active compounds read low 1.02 | S. cerevisiae deletion strains, locus YKL068W, active compounds read low 1.01 | S. cerevisiae deletion strains, locus YKL085W, strain MDH1 (second series), active compounds read low 1.03 | S. cerevisiae deletion strains, locus YKL085W, strain MDH1, active compounds read low 1.03 | S. cerevisiae deletion strains, locus YKL160W, strain elf1, active compounds read low 1.02 | S. cerevisiae deletion strains, locus YKL190W, strain CNB1, active compounds read low 1.02 | S. cerevisiae deletion strains, locus YKR001C, strain vps1, active compounds read low 1.01 | S. cerevisiae deletion strains, locus YKR026C, strain gcn3, active compounds read low 0.999 | S. cerevisiae deletion strains, locus YKR091W, strain srl3, active compounds read low 1 | S. cerevisiae deletion strains, locus YLL001W, strain dnm1, active compounds read low 1.02 | S. cerevisiae deletion strains, locus YLL026W, active compounds read low 1 | S. cerevisiae deletion strains, locus YLL041C, strain sdh2, active compounds read low 1.02 | S. cerevisiae deletion strains, locus YLR027C, strain aat2, active compounds read low 1.01 | S. cerevisiae deletion strains, locus YLR039C, strain RIC1, active compounds read low 1.06 | S. cerevisiae deletion strains, locus YLR058C, strain SHM2, active compounds read low 1.01 | S. cerevisiae deletion strains, locus YLR102C, strain apc9, active compounds read low 1.01 | S. cerevisiae deletion strains, locus YLR113W, strain HOG1, active compounds read low 1.01 | S. cerevisiae deletion strains, locus YLR221C, strain rsa3, active compounds read low 1.01 | S. cerevisiae deletion strains, locus YLR258W, strain gsy2, active compounds read low 1.02 | S. cerevisiae deletion strains, locus YLR262C, strain YPT6 (second series), active compounds read low 1 | S. cerevisiae deletion strains, locus YLR262C, strain YPT6, active compounds read low 1.04 | S. cerevisiae deletion strains, locus YLR268W, strain sec22, active compounds read low 1.02 | S. cerevisiae deletion strains, locus YLR320W, strain mms22, active compounds read low 1.02 | S. cerevisiae deletion strains, locus YLR330W, strain CHS5, active compounds read low 1.01 | S. cerevisiae deletion strains, locus YLR342W, strain FKS1 (second series), active compounds read low 1.04 | S. cerevisiae deletion strains, locus YLR342W, strain FKS1, active compounds read low 1.01 | S. cerevisiae deletion strains, locus YLR357W, strain rsc2, active compounds read low 1.04 | S. cerevisiae deletion strains, locus YLR370C, strain arc18, active compounds read low 1.01 | S. cerevisiae deletion strains, locus YLR371W, strain rom2, active compounds read low 1 | S. cerevisiae deletion strains, locus YLR384C, strain iki3, active compounds read low 1.02 | S. cerevisiae deletion strains, locus YLR418C, strain cdc73, active compounds read low 1.05 | S. cerevisiae deletion strains, locus YML016C, strain PPZ1, active compounds read low 1.01 | S. cerevisiae deletion strains, locus YML032C, strain rad52, active compounds read low 1.01 | S. cerevisiae deletion strains, locus YML120C, strain ndi1, active compounds read low 1 | S. cerevisiae deletion strains, locus YML124C, strain tub3, active compounds read low 1.01 | S. cerevisiae deletion strains, locus YMR058W, strain fet3, active compounds read low 1 | S. cerevisiae deletion strains, locus YMR078C, strain ctf18, active compounds read low 1.02 | S. cerevisiae deletion strains, locus YMR125W, strain sto1, active compounds read low 1.03 | S. cerevisiae deletion strains, locus YMR129W, active compounds read low 1.01 | S. cerevisiae deletion strains, locus YMR205C, strain PFK2, active compounds read low 1.02 | S. cerevisiae deletion strains, locus YMR223W, strain ubp8, active compounds read low 1.06 | S. cerevisiae deletion strains, locus YMR231W, strain pep5, active compounds read low 1.01 | S. cerevisiae deletion strains, locus YMR263W, strain SAP30, active compounds read low 1.02 and 1 | S. cerevisiae deletion strains, locus YMR307W, strain GAS1, active compounds read low 1.11 and 0.997 and 0.979 | S. cerevisiae deletion strains, locus YNL067W, strain RPL9B, active compounds read low 1.01 | S. cerevisiae deletion strains, locus YNL071W, strain lat1, active compounds read low 1 | S. cerevisiae deletion strains, locus YNL128W, strain TEP1, active compounds read low 1.02 | S. cerevisiae deletion strains, locus YNL175C, strain NOP13, active compounds read low 1 and 1.03 | S. cerevisiae deletion strains, locus YNL183C, strain NPR1, active compounds read low 0.974 | S. cerevisiae deletion strains, locus YNL197C, strain WHI3, active compounds read low 1 and 1.01 | S. cerevisiae deletion strains, locus YNL209W, strain ssb2, active compounds read low 1.02 | S. cerevisiae deletion strains, locus YNL224C, strain SQS1, active compounds read low 0.996 and 1 | S. cerevisiae deletion strains, locus YNL233W, strain BNI4, active compounds read low 0.99 | S. cerevisiae deletion strains, locus YNL248C, strain rpa49, active compounds read low 1.03 | S. cerevisiae deletion strains, locus YNL250W, strain rad50, active compounds read low 1.02 | S. cerevisiae deletion strains, locus YNL271C, strain bni1, active compounds read low 1.02 | S. cerevisiae deletion strains, locus YNL298W, strain CLA4, active compounds read low 1.02 | S. cerevisiae deletion strains, locus YNL307C, strain MCK1, active compounds read low 1.02 | S. cerevisiae deletion strains, locus YNL322C, strain KRE1 (second series), active compounds read low 1.01 | S. cerevisiae deletion strains, locus YNL322C, strain KRE1, active compounds read low 1.01 and 1.03 | S. cerevisiae deletion strains, locus YNR049C, strain mso1, active compounds read low 1.01 | S. cerevisiae deletion strains, locus YNR052C, strain pop2, active compounds read low 1.02 | S. cerevisiae deletion strains, locus YOL006C, strain TOP1, active compounds read low 1.05 | S. cerevisiae deletion strains, locus YOL012C, strain htz1 1.03 | S. cerevisiae deletion strains, locus YOL147C, strain pex11, active compounds read low 1.02 | S. cerevisiae deletion strains, locus YOR001W, strain rrp6, active compounds read low 1.01 | S. cerevisiae deletion strains, locus YOR061W, strain CKA2, active compounds read low 1.01 | S. cerevisiae deletion strains, locus YOR069W, strain VPS5, active compounds read low 1.01 | S. cerevisiae deletion strains, locus YOR070C, strain gyp1, active compounds read low 1.02 | S. cerevisiae deletion strains, locus YOR080W, strain dia2, active compounds read low 1.03 | S. cerevisiae deletion strains, locus YOR083W, strain WHI5 (second series), active compounds read low 1.01 | S. cerevisiae deletion strains, locus YOR083W, strain WHI5, active compounds read low 0.966 | S. cerevisiae deletion strains, locus YOR106W, strain vam3, active compounds read low 1.01 | S. cerevisiae deletion strains, locus YOR136W, strain idh2, active compounds read low 1.02 | S. cerevisiae deletion strains, locus YOR144C, strain elg1, active compounds read low 1.02 | S. cerevisiae deletion strains, locus YOR184W, strain ser1, active compounds read low 1.02 | S. cerevisiae deletion strains, locus YOR231W, strain MKK1, active compounds read low 1.02 | S. cerevisiae deletion strains, locus YOR265W, strain rbl2, active compounds read low 1.01 | S. cerevisiae deletion strains, locus YOR270C, strain vph1, active compounds read low 1.02 | S. cerevisiae deletion strains, locus YOR290C, strain snf2, active compounds read low 1.03 | S. cerevisiae deletion strains, locus YOR316C, strain cot1, active compounds read low 1.01 | S. cerevisiae deletion strains, locus YPL051W, strain arl3, active compounds read low 1.01 | S. cerevisiae deletion strains, locus YPL055C, strain LGE1, active compounds read low 1.01 | S. cerevisiae deletion strains, locus YPL078C, strain atp4, active compounds read low 1 | S. cerevisiae deletion strains, locus YPL106C, strain sse1, active compounds read low 1.04 | S. cerevisiae deletion strains, locus YPL240C, strain hsp82, active compounds read low 1.02 | S. cerevisiae deletion strains, locus YPL241C, strain CIN2, active compounds read low 1.01 | S. cerevisiae deletion strains, locus YPL256C, strain CLN2, active compounds read low 1.04 | S. cerevisiae deletion strains, locus YPR119W, strain clb2, active compounds read low 1.01 | S. cerevisiae deletion strains, locus YPR141C, strain kar3, active compounds read low 1.01 | S. cerevisiae deletion strains, locus YPR163C, strain tif3, active compounds read low 1.02 | S. cerevisiae deletion strains, locus YPR167C, strain met16, active compounds read low 1.02 | S. cerevisiae deletion strains, strain wtn01, active compounds read low 1.04 | S. cerevisiae strains, strain wild type, active compounds read low 1.01
